This passage reports growth results from PubChem BioAssay (NCI).

About 83,000 compounds went through this panel and 20% of them were active in at least one assay; those are over-represented in the sample as a whole.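 Single-dose data. Exposure time 48 hours. Values below 10 considered active.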 Unmarked numbers belong to inactive results. The source made the active and inactive calls.

Common to all, as to experiment: NCI-60 one-dose screen, 48 h (100 = growth as untreated, 0 = no growth, -100 = all killed)
One assay deals with RPMI-8226 leukemia. Conditions: 10 µM unless noted.
The subject of another assay is OVCAR-8 ovarian. As to conditions: 10 µM unless noted.
The subject of another assay is OVCAR-5 ovarian. Conditions: 10 µM unless noted.
The subject of the next assay is OVCAR-4 ovarian. As to conditions: 10 µM unless noted.
Another assay has as its system IGROV1 ovarian. Conditions: 10 µM unless noted.
In another assay the test system is OVCAR-3 ovarian. Conditions: 10 µM unless noted.
The next assay concerns HS 578T breast. Conditions: 10 µM unless noted.
The next assay has as its system NCI/ADR-RES ovarian. Conditions: 10 µM unless noted.
A further assay concerns T-47D breast. As to conditions: 10 µM unless noted.
The subject of another assay is BT-549 breast. As to conditions: 10 µM unless noted.
A further assay has as its system MDA-MB-435 melanoma. Conditions: 10 µM unless noted.
Another assay deals with SW-620 colon. Conditions: 10 µM unless noted.
The test system of the next assay is MCF7 breast. Conditions: 10 µM.
The next assay concerns HCT-116 colon. As to conditions: 10 µM unless noted.
A further assay has as its system HCC-2998 colon. Conditions: 10 µM unless noted.
The next assay has as its system KM12 colon. As to conditions: 10 µM unless noted.
The next assay has as its system SK-OV-3 ovarian. As to conditions: 10 µM unless noted.

Take `CC(=O)c1ccc(Nc2nc(NCCO)nc(Nc3ccc(Cl)cc3)n2)cc1`: the growth is 89.5% with RPMI-8226 leukemia; 93.4% in the assay on OVCAR-8 ovarian; 96.1% in the assay with OVCAR-5 ovarian; 95.7% in the assay on OVCAR-4 ovarian; 98.7% in the assay on IGROV1 ovarian; 95.5% in the assay on OVCAR-3 ovarian. The growth in the assay on HS 578T breast was 87.2%; with NCI/ADR-RES ovarian, 91.9%; with T-47D breast, 79.9%; with BT-549 breast it was 97.3%; in the assay on MDA-MB-435 melanoma it was 59.4%; in the assay with SW-620 colon, 94.5%. The growth in the assay with MCF7 breast was 69.1%; with HCT-116 colon it was 98.4%; with HCC-2998 colon, 105%; with KM12 colon, 90.8%.
On to `COC(=O)/C(CCC=C(C)C)=C1\[C@@H](OC(C)=O)C[C@@]2(C)[C@H]1C[C@@H](O)[C@H]1[C@@]3(C)CC[C@H](NCCCNCCCCNCCCN)[C@@H](C)[C@@H]3CC[C@@]12C`, for which the growth in the assay on RPMI-8226 leukemia was 20.2%; in the assay with OVCAR-8 ovarian, 54.6%; in the assay with OVCAR-5 ovarian, 88.1%; with OVCAR-4 ovarian it was 85.1%; with IGROV1 ovarian, 41.9%; with OVCAR-3 ovarian it was 83%. Further, the growth with HS 578T breast is 82.7%; with NCI/ADR-RES ovarian, 65.9%; in the assay with T-47D breast it was 57%; with BT-549 breast, 80.4%; in the assay with MDA-MB-435 melanoma, 8.03% (active); in the assay with SW-620 colon it was 55.8%. The growth with MCF7 breast was 95.6%; in the assay on HCT-116 colon, 47.1%; in the assay with HCC-2998 colon it was 52.1%; in the assay with KM12 colon it was 21.7%.
For `COc1cc(OC)cc(N2C(=O)N(Cc3ccc(C(C)(C)C)cc3)c3ccccc3S2(=O)=O)c1`, the growth in the assay with RPMI-8226 leukemia is 34.6%; in the assay on OVCAR-8 ovarian, 96%; in the assay with OVCAR-5 ovarian it was 86.2%; in the assay with OVCAR-4 ovarian, 81.8%; with SK-OV-3 ovarian it was 93.4%; in the assay on OVCAR-3 ovarian it was 92.2%. The growth with HS 578T breast was 90.9%; in the assay with NCI/ADR-RES ovarian, 73.2%; in the assay on T-47D breast, 81.1%; in the assay with BT-549 breast it was 99.6%; in the assay on SW-620 colon, 82.2%; in the assay with MCF7 breast, 90.7%. In addition, the growth was 76.2% in the assay on HCT-116 colon, -46% (active) in the assay with HCC-2998 colon and 82.6% in the assay with KM12 colon.
As to `CCCCCCCCCCOC(=O)c1ccccc1C(=O)OCCCC`, the growth in the assay with RPMI-8226 leukemia is 101%; in the assay on OVCAR-8 ovarian, 109%; in the assay with OVCAR-5 ovarian, 103%; in the assay on OVCAR-4 ovarian it was 115%; in the assay on SK-OV-3 ovarian it was 114%; with HS 578T breast, 118%. Further, the growth was 107% in the assay on NCI/ADR-RES ovarian; 106% in the assay with T-47D breast; 114% in the assay on BT-549 breast; 102% in the assay on SW-620 colon; 102% in the assay with MCF7 breast; 84.9% in the assay on HCT-116 colon. Further, the growth in the assay with HCC-2998 colon was 108%; in the assay on KM12 colon, 105%.
Take `Nc1nc(-c2cnccn2)nn1-c1nc2ccccc2s1`: the growth was 82% in the assay on RPMI-8226 leukemia; 99.9% in the assay with OVCAR-8 ovarian; 104% with OVCAR-5 ovarian; 97.7% with OVCAR-4 ovarian; 100% with IGROV1 ovarian; 108% with OVCAR-3 ovarian. Moreover, the growth in the assay with HS 578T breast is 99.3%; in the assay on NCI/ADR-RES ovarian it was 101%; in the assay on T-47D breast, 96.9%; in the assay on BT-549 breast, 104%; in the assay on MDA-MB-435 melanoma, 103%; with SW-620 colon it was 105%. Also, the growth was 83.8% in the assay with MCF7 breast, 93% in the assay on HCT-116 colon, 101% in the assay on HCC-2998 colon and 101% with KM12 colon.
On to `O=C(c1nc2ccccc2[nH]1)C1C(c2cccc([N+](=O)[O-])c2)C2CC3CCCCC3N2[C@@]12C(=O)Nc1cc(Cl)ccc12` (stereo partly drawn), for which the growth with RPMI-8226 leukemia is 7.96% (active); in the assay with OVCAR-8 ovarian it was 45.1%; with OVCAR-5 ovarian, 32%; in the assay with OVCAR-4 ovarian it was 27.5%; in the assay on IGROV1 ovarian, 10.3%; in the assay with OVCAR-3 ovarian it was 45.5%. The growth was 33.6% in the assay on HS 578T breast; 39.7% with NCI/ADR-RES ovarian; 38.4% with T-47D breast; 52.9% in the assay on BT-549 breast; 35.8% in the assay on MDA-MB-435 melanoma; 37.9% with SW-620 colon. The growth in the assay on MCF7 breast was 16.3%; in the assay with HCT-116 colon it was 13%; with HCC-2998 colon, 23.9%; in the assay with KM12 colon, 32.5%.
For `COc1ccc(C2NCCc3c2[nH]c2ccccc32)cc1CN1CCN(c2ccc(F)cc2)CC1` (stereo not drawn), the growth with RPMI-8226 leukemia was -10% (active); in the assay with OVCAR-8 ovarian, 24.6%; in the assay on OVCAR-5 ovarian it was 64.8%; with OVCAR-4 ovarian, 65.3%; in the assay with SK-OV-3 ovarian, 88.8%; with OVCAR-3 ovarian, 66.8%. For the same molecule, the growth with HS 578T breast is 92.2%; in the assay on NCI/ADR-RES ovarian, 54.7%; with T-47D breast it was 54.6%; in the assay on MDA-MB-435 melanoma, 38.2%; with SW-620 colon it was 29.6%; with MCF7 breast, 33.9%. Besides, the figures for the growth with HCT-116 colon, in the assay on HCC-2998 colon and in the assay on KM12 colon were 41.6%, 17.9% and 40.4%, respectively.
